JMJD2A Tudor: blocks the human JMJD2A Tudor domain; O75164; AlphaScreen JMJD2A-Tudor / H3K4me3 peptide binding; Potency, µM (doses to about 114 µM), inactives show at the top dose activity change, negative = inhibition, most hits filed as inhibitors; actives 4.4% (n = 390,000); AID 504339; also: % is scaled to controls: 0 for no effect and ±100 for the full control effect; nearly all actives have a fitted effect of over 50% in size
G9a block: G9a (human) methyltransferase inhibition | G9a H3K9 monomethylation, AlphaScreen, 2 h | Potency, µM (highest dose often 102 µM), for the others: top-dose activity, negative = inhibition, actives largely listed as inhibitors | actives 8.8% (n = 350,000); also: % is scaled to controls: 0 for no effect and ±100 for the full control effect; nearly all actives have a fitted effect of over 75% in size
Target sequence (Q96KQ7 913-1193 limits assumed): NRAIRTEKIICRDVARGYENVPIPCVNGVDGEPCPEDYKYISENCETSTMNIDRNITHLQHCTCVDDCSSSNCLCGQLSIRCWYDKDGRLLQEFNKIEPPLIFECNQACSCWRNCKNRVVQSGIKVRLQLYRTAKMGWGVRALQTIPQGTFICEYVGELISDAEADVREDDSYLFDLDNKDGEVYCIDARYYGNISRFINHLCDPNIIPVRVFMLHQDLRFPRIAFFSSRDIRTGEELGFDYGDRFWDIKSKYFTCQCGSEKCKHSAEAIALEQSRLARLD
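Chemiluminescent proximity detection of H3K9 monomethylation, read after 10 min bead incubation in the dark. Reaction: 20 nM G9a, 500 nM biotin-H3K9 peptide, 20 uM SAM cofactor, 2 h, room temperature, following 15 min enzyme-compound preincubation.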
PLK1 PBD block: PLK1 (human) polo-box domain binding inhibition | P53350 | Plk1 PBD binding of FITC phosphopeptide, fluorescence polarization | Potency, µM, for the others: max response, negative = inhibition, most hits filed as inhibitors | actives 2.8% (n = 360,000) | AID 720504; also: series mostly up to about 57 µM; % is scaled to controls: 0 for no effect and ±100 for the full control effect; nearly all actives have a fitted effect of over 65% in size
BAZ2B inh: BAZ2B (human) inhibition. AlphaScreen BAZ2B-H3K14Ac peptide displacement. Potency, µM (doses to about 114 µM), for the others: at the top dose activity change, negative = inhibition, usual class: inhibitors. actives 4.4% (n = 360,000). AID 504333; also: % is scaled to controls: 0 for no effect and ±100 for the full control effect; nearly all actives have a fitted effect of over 60% in size
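Multi-concentration screen (max 110 uM) measuring displacement of acetylated histone H3 peptide from BAZ2B by AlphaScreen, using 50 nM protein, 50 nM peptide and 10 ug/mL streptavidin donor plus Ni-chelate acceptor beads.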
HP1b chromo inh: HP1-beta chromodomain-methylated histone interaction inhibition; P83916; AlphaScreen HP1-beta / biotin-H3K9me3 peptide binding; Potency, µM (titrated, usually from 114 µM), inactives show at the highest dose activity change, negative = inhibition, most hits filed as inhibitors; actives 0.56% (n = 390,000); AID 540317; also: nearly all actives have a fitted effect of over 70% in size
Target sequence (P83916 whole entry, looked up): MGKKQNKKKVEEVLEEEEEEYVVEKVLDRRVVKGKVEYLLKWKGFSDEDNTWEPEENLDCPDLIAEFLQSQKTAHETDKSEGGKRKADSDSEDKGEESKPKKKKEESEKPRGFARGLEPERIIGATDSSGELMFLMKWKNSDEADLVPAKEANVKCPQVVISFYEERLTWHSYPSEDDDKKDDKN
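Compound inhibition of the preformed complex between 50 nM HP1-beta and 50 nM biotinylated H3K9me3 peptide was read by AlphaScreen. Buffer was PBS pH 7.4 with 0.01% Tween-20. Incubations ran 30 min at room temperature, with 10 ug/mL donor/acceptor beads.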
12-LOX inh: ALOX12 (human) lipoxygenase inhibition; purified 12hLO, xylenol orange hydroperoxide absorbance; Potency, µM (series often up to 108 µM), for inactives: at the top dose activity change, negative = inhibition, most hits filed as inhibitors; actives 1.1% (n = 580,000); AID 1671190; also: % is scaled to controls: 0 for no effect and ±100 for the full control effect
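Hydroperoxide product was detected by ferrous iron/xylenol orange as the 573 to 405 nm absorbance ratio. Arachidonic acid at 40 uM (final) was turned over for 30 min at room temperature by 150 nM human 12hLO, pH 7.0 Hepes buffer, after 15 min compound preincubation.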
* = called active by the depositor; u = inconclusive; x = not tested or not shown; [ ] = another dose, or the depositor's remark. Only some compounds are listed: those with a hit (about 9% of all), similar ones and a draw of the others. Calls follow the shape of the dose curve; as a rule, active = well fitted curve in the direction sought with a large enough effect; inconclusive = small, poorly fitted or top-dose-only effect, or another doubt; inactive = no such curve, though single readings can be large; an effect the other way counts as inactive or inconclusive. Potency is read from the fitted curve at half-maximal effect.

SMILES	JMJD2A Tudor	G9a block	PLK1 PBD block	BAZ2B inh	HP1b chromo inh	12-LOX inh
COc1cccc(NS(=O)(=O)c2c(C)nc3sccn3c2=O)c1	-4.2%	15.1%	1.9%	12.2%	23.9%	-8.9%
O=C(O)CCN1C(=O)/C(=C\c2ccc(OCc3ccccc3)c(OCc3ccccc3)c2)SC1=S	44.7µM*	25.1µM*	-20.7%	44.7µM*	u	-5.5%
Nc1cc(S(=O)(=O)O)cc([N+](=O)[O-])c1O	35.5µM*	44.7µM*	u	u	35.5µM*	-3.9%
CCOc1ccc(-n2c(C)cc(/C=N/N(C)C)c2C)cc1	44.7µM*	44.7µM*	-23.0%	u	-17.8%	u
CC1=C(C(=O)Nc2cccc(C(=O)N3CCN(c4ccccc4)CC3)c2)SCCO1	x	x	x	x	x	-1.8%
CCOc1ccccc1NC(=O)C(CC)Sc1nc2ncccc2[nH]1 (centres undefined)	-11.6%	-6.2%[59 µM]	x	-0.1%	21.3%	11.8%
O=C(OCCN1CCCCC1)c1ccccc1F	-32.9%	1.8%[12.7 µM]	19.4%	-2.5%	26.6%	4.8%
CCCCc1ccc(-c2nc(N)n[nH]2)cc1	-12.9%	0.3%	-3.1%	-2.8%	24.4%	-1.7%
COc1cc(/C=N/NC(=S)Nc2cccc(C(=O)O)c2)ccc1O	-18.2%	u	-6.1%	5.9%	u	-24.6%
COCC(=O)N(CCN(C)C)Cc1cc2cc3c(cc2nc1Cl)OCO3	-0.6%	u	3.3%	-21.1%	16.8%	-6.6%
CCOc1cc(C2CC(=O)N3CN(c4ccccc4)CSC3=C2C#N)cc(Br)c1O (centres undefined)	x	x	x	x	x	1.78µM*
CCOc1ccc(NC(=O)CCNS(=O)(=O)c2ccc3c(c2)CC(C)N3C(C)=O)cc1 (centres undefined)	25.1µM*	9.0%[59 µM]	2.99µM*	-13.8%	15.3%	4.5%
Cc1csc(NC(=O)CSc2ccc(-c3ccccn3)nn2)n1	22.4µM*	2.7%	-3.2%	7.08µM*	13.4%	3.4%
CCc1cc(/C(Cc2csc(C)n2)=N/O)c(O)cc1O	-13.2%	14.8%[2.33 µM]	-1.0%	-34.3%	29.3%	0.0%
O=C(CN1CCN(S(=O)(=O)c2ccccc2)CC1)Nc1cccc(C(F)(F)F)c1	79.4µM*	19.9%[59 µM]	u	19.5%	-10.4%	-17.2%
CCOC(=O)N1CCN(C(=O)CCn2c(=S)[nH]c3ccccc3c2=O)CC1	-11.7%	u	2.5%	-4.5%	29.7%	-24.9%
Cc1cccc(N2CCN(C(=O)c3cc4ccc5cccnc5c4[nH]3)CC2C)c1 (centres undefined)	28.2µM*	u	x	28.2µM*	-14.2%	u
COCCCNC(=S)N/N=C/c1ccc(O)cc1O	50.1µM*	3.8%	-8.5%	6.31µM*	16.4%	304.2%
COc1cccc(N2CCN(C(=O)c3[nH]c(C)c(C(C)=O)c3C)CC2)c1	-16.7%	-6.8%[2.33 µM]	-6.7%	u	8.5%	0.0%
COCCCn1c(=O)/c(=C\c2ccccc2OC(C)C)s/c1=C(/C#N)C(=O)Nc1ccc(C(=O)O)cc1	u	44.7µM*	u	50.1µM*	-15.2%	0.7%
Cc1ccc(C(=O)N(Cc2ccc(N(C)C)cc2)CC2CCCO2)cc1 (centres undefined)	u	12.6µM*	x	35.5µM*	-23.5%	-7.8%
Cc1cc(Cl)ccc1S(=O)(=O)N1C[C@@H](F)C[C@H]1C(=O)N1CCCCC1	x	x	x	x	x	10.9%
COc1cc(C2C3=C(CC(C)(C)CC3=O)OC(N)=C2[N+](=O)[O-])ccc1O (centres undefined)	-6.7%	50.1µM*	-7.9%	10.9%	40.8%	-8.1%
CC(C)C[C@H]1CNC(=S)N1C[C@H]1CCCN1C[C@H](Cc1ccccc1)N1C[C@H](Cc2ccc(O)cc2)N(CCc2ccccc2)C1=S	x	x	-10.9%	x	x	u
Cc1sc2nc(CSc3nc4ccccc4s3)[nH]c(=O)c2c1C	x	8.91µM*	x	u	x	u
SMILES	JMJD2A Tudor	G9a block	PLK1 PBD block	BAZ2B inh	HP1b chromo inh	12-LOX inh
COc1cccc(CNC(=O)CCS(=O)(=O)c2ccc3c(c2)CC(C)N3C(=O)C2CC2)c1 (centres undefined)	-7.2%	13.2%	21.2µM*	-4.2%[57.1 µM]	-1.6%	-3.9%
CC(C)CC(=O)NCCc1noc(-c2ccncc2)n1	x	x	x	x	x	26.3%
COCC(=O)Nc1ncc(S(=O)(=O)c2ccc([N+](=O)[O-])cc2)s1	u	35.5µM*	u	x	7.3%	-2.0%
O=S(=O)(c1ccccc1)c1nc(-c2ccc(F)cc2)oc1NCc1ccccc1	-12.0%	-2.0%[59 µM]	x	-14.9%	24.2%	-18.3%
CCC(C)NCCOCCOc1ccc(C)cc1OC (centres undefined)	20µM*	11.2µM*	-0.8%	u	u	-16.7%
CCOC(=O)c1nc(N/N=C/c2ccccc2)sc1Br	-19.2%	44.7µM*	-13.1%	-30.3%	8.8%	10.2%
O=C(Nc1cccc(Cl)c1)c1ccc2ncsc2c1	0.0%	6.9%	-12.3%	16.8%	20.4%	u
C#CCOCCOCCOCCNc1nc(N2CCN(C(=O)[C@H](CCCCN)n3cc(CN)nn3)CC2)nc(N2CCN(C(=O)[C@H](CCCCN)n3cc(CN)nn3)CC2)n1	79.4µM*	x	-12.1%	x	28.7%	u
Cc1noc(C)c1NC(=O)N(C)C[C@@H]1Oc2c(NC(=O)c3ccncc3)cccc2C(=O)N([C@H](C)CO)C[C@@H]1C	35.5µM*	x	-24.2%	x	3.7%	u
Cc1cc(C)cc(OCc2cc(=O)n3c(-c4ccccc4)csc3n2)c1	u	1.8%[59 µM]	x	79.4µM*	6.5%	-17.7%
O=C(NNC(=O)c1ccccc1[N+](=O)[O-])c1ccccc1[N+](=O)[O-]	-18.6%	10µM*	26.7µM*	-0.2%	-2.1%	131.7%
CCn1c(CNC(=O)Cc2ccc(OC)cc2)nnc1SCCOc1ccccc1	-9.0%	3.5%	2.8%	2.4%	26.6%	0.0%
Cc1cc(C)cc(Oc2ncnc3c2ncn3Cc2c(Cl)cccc2Cl)c1	1.3%	-10.3%[12.7 µM]	3.2%	8.2%	34.1%	-3.6%
O=C(Nc1ccc[n+](CC(=O)c2cccc3ccccc23)c1)c1ccccc1	-29.1%	39.8µM*	-26.2%	14.4%	4.8%	u
CCCCCC1=CCC/C1=N/NC(=S)NCCOC	x	x	x	x	x	39.8µM*
Cc1cc(C)cc(SCc2noc(C(=O)NC(C)C)c2C(=O)NC(C)C)c1	7.6%	-64.7%	-2.5%	-20.7%	55.9%	x

Source: PubChem BioAssay (National Center for Advancing Translational Sciences (NCATS))
